Assay [1] has as its target Estrogen receptor beta (Homo sapiens) (UniProt Q92731). The experiment in a line: qHTS assay to identify small molecule agonists of the estrogen receptor beta (ER-beta) signaling pathway (AID 1259377; active = well fitted activation curve with a large enough effect in the signal ratio in the repeat runs, not every such curve was filed as active; the % refers to the signal ratio). In outline: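 Agonist mode cell assay in GripTite HEK293T cells expressing an ER-beta fusion that drives beta-lactamase from an Upstream Activator Sequence; 16 hr compound exposure at 37C, then 2 h LiveBLAzer B/G FRET substrate at room temperature, fluorescence read-out.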

The target is the same in assay [2]. The experiment in a line: qHTS assay to identify small molecule antagonists of the estrogen receptor beta (ER-beta) signaling pathway (AID 1259378; active = well fitted inhibition curve with a large enough effect in the signal ratio in the repeat runs, not every such curve was filed as active; the % refers to the signal ratio). In outline: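 ER-beta-UAS-bla HEK293T (GripTite) cells in 2% charcoal-stripped FBS medium were preincubated 6 hr at 37C, dosed with compound, then stimulated with 1 nM E2 (final) for 16 hr; beta-lactamase reporter read by B/G FRET fluorescence after 2 hr substrate loading.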
Background: In qHTS, concentration-response curves come from the screen itself.

Assay [3] can be described thus: qHTS assay to identify small molecule agonists of the androgen receptor (AR) signaling pathway in the presence of an antagonist - cell viability counter screen (AID 1259379).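 Note: MDA-kb2 human breast cancer cells carrying an MMTV luciferase reporter; series mostly up to about 92 µM; nearly all actives have a fitted effect of over 25% in size.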 In outline: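 A CellTiter-Fluor read-out measured viability of MDA-kb2 reporter cells (MMTV promoter with AR and GR response elements). Treatment: nilutamide 3.0uM final with compounds at 15 concentrations, 16 hr, 37C, 0% CO2.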

A short description of assay [4]: qHTS assay to identify small molecule antagonists of the estrogen receptor beta (ER-beta) signaling pathway - cell viability counter screen (AID 1259382). Note: nearly all actives have a fitted effect of over 55% in size. Note: potency is the fitted concentration of half-maximal effect. In outline: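 Agonist-stimulated (1nM E2) ER-beta-UAS-bla HEK293T cells are incubated with library compounds for 16 hr at 37C. Cell viability is then assessed in the reporter-assay wells by adding CellTiter-Glo and reading luminescence after 30 min.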

For assay [5], the target named is Estrogen receptor (Homo sapiens) (UniProt P03372). Briefly: qHTS assay to identify small molecule agonists of the estrogen receptor alpha (ER-alpha) signaling pathway in the presence of an antagonist (AID 1259383; calls by dose curve; note: top concentration of the series differs between compounds; nearly all actives have a fitted effect of over 15% in size). In outline:
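Using VM7Luc4E2 cells seeded 24hr before treatment, antagonist ICI-182,780 (10.0nM final) was added, followed by compounds at 15 concentrations. Plates incubated 22hr; ONE-Glo luminescence quantified reporter activity.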

Assay [6] deals with Progesterone receptor (Homo sapiens) (UniProt P06401). Briefly: qHTS assay to identify small molecule agonists of the progesterone receptor (PR) signaling pathway (AID 1346784; calls by dose curve; note: nearly all actives have a fitted effect of over 30% in size). In outline:
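Cells (PR-UAS-bla HEK 293T, GripTite) were plated in assay medium containing 2% charcoal-stripped FBS and incubated 6 hr. Test compounds in DMSO were added for 16 hr at 37C. FRET substrate was then loaded for 2 hr at room temperature before fluorescence reading.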

The target is the same in assay [7]. The experiment in a line: qHTS assay to identify small molecule antagonists of the progesterone receptor (PR) signaling pathway (AID 1346795; active = well fitted inhibition curve with a large enough effect in the signal ratio in the repeat runs, not every such curve was filed as active; the % refers to the signal ratio; note: potency is the fitted concentration of half-maximal effect). In outline:
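Antagonist mode: compounds tested against 1 nM (final) promegestone stimulation in HEK293T cells expressing PR-UAS-bla reporter, 16 hr at 37C, 5% CO2; beta-lactamase activity detected via B/G FRET substrate after 2 hr at room temperature.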

A short description of assay [8]: qHTS assay to identify small molecule antagonists of the progesterone receptor (PR) signaling pathway - cell viability counter screen (AID 1346798). Note: nearly all actives have a fitted effect of over 50% in size. Note: potency is the fitted concentration of half-maximal effect. The gist of the method:
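Counter screen for cytotoxicity: viability of PR-UAS-bla HEK293T cells was measured with CellTiter-Glo luminescence following 16 hr compound exposure in the presence of R5020.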

The nature of assay [9]: qHTS assay to identify small molecule agonists of the progesterone receptor (PR) signaling pathway - cell viability counter screen (AID 1346799; calls by dose curve; note: nearly all actives have a fitted effect of over 45% in size). In outline:
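Cells (PR-UAS-bla HEK293T) are plated at 3,000/well in 2% charcoal-stripped FBS medium, rested 6 hr, dosed and incubated 16 hr at 37C. CellTiter-Glo is then added and luminescence measured after 30 min at room temperature.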

A short description of assay [10]: qHTS assay to identify small molecule antagonists of the TGF-beta/Smad signaling pathway - cell viability counter screen (AID 1346824). Note: nearly all actives have a fitted effect of over 50% in size. The gist of the method:
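SBE-bla HEK 293T cells were plated overnight at 37 C, then given compounds in DMSO plus TGF-beta1 (added as 0.25 ng/mL solution) for 5 hr. After the bla read, CellTiter-Glo was added to the same wells and luminescence read after 30 min at room temperature.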

Assay [11] in a line: qHTS assay to identify small molecule agonists of the TGF-beta/Smad signaling pathway - cell viability counter screen (AID 1346829). Note: top concentration of the series differs between compounds; nearly all actives have a fitted effect of over 45% in size. The gist of the method:
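SBE-bla HEK 293T cells plated overnight, compound exposure 5 hr at 37 C. Viability read in the same wells by CellTiter-Glo luminescence after 30 min at room temperature, following the beta-lactamase read.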

A short description of assay [12]: qHTS assay to identify small molecule agonists of the TGF-beta/Smad signaling pathway (AID 1346859; active = well fitted activation curve with a large enough effect in the signal ratio in the repeat runs, not every such curve was filed as active; the % refers to the signal ratio; note: series mostly up to about 77 µM). In outline: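 Reporter line: HEK 293T with stably integrated SBE-controlled beta-lactamase. Compound exposure lasts 5 hr at 37 C and 5% CO2; substrate loading follows for 2 hr at room temperature, with emission read at 460 and 530 nm.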
In assay [13] the target is Thyrotropin-releasing hormone receptor (Homo sapiens) (UniProt P34981). The experiment in a line: qHTS assay to identify small molecule antagonists of the thyrotropin-releasing hormone receptor (TRHR) signaling pathway (AID 1346877; active = well fitted inhibition curve with a large enough effect in the repeat runs, not every such curve was filed as active; note: series mostly up to about 51 µM). In outline:
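Screening used HEK293 cells engineered with TRHR, with a brief 5 min room-temperature compound exposure preceding addition of TRH to 1 nM. The read-out was kinetic calcium-dye fluorescence, concentration-response from 15 doses in triplicate.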

For assay [14] the target is unchanged. The experiment in a line: qHTS assay to identify small molecule agonists of the thyrotropin-releasing hormone receptor (TRHR) signaling pathway (AID 1346891; calls by dose curve;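 note: HEK293 cells expressing TRHR with calcium dye readout; series mostly up to about 58 µM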). The gist of the method: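 Cells: TRHR-Hek293, seeded and incubated 18 h. Dye loading: 2 h at 37 °C. Compound added from DMSO stock by pin tool. Read-out: kinetic calcium fluorescence over 3 min.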
Assay [15] is described as follows: qHTS assay to identify small molecule agonists or antagonists of the thyroid stimulating hormone receptor (TSHR) signaling pathway - wild type cell line counter screen (AID 1259384; calls by dose curve). In outline:
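Wild-type HEK293 cells were plated 18 h at 37 C/5% CO2, pin-dosed with compound plus Ro20-1724 medium, held 30 min at room temperature, then given cAMP-d2 and anti-cAMP-cryptate; fluorescence was read after 1 h. Fifteen concentrations, triplicate.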

A short description of assay [16]: qHTS assay to identify small molecule agonists of the estrogen receptor alpha (ER-alpha) signaling pathway in the presence of an antagonist - cell viability counter screen (AID 1259386).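 Note: series mostly up to about 92 µM; cells exposed to compounds for 22 h at 37 °C before the viability read; nearly all actives have a fitted effect of over 30% in size.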 The gist of the method: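 ICI-182,780 at 10.0nM final accompanies the compound titration (15 concentrations, 22hr, 37C) on VM7Luc4E2 cells. The CellTiter-Fluor fluorescence readout runs in the same wells as the luciferase assay.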

In assay [17] the target is Thyrotropin receptor (Homo sapiens) (UniProt P16473). The experiment in a line: qHTS assay to identify small molecule antagonists of the thyroid stimulating hormone receptor (TSHR) signaling pathway (AID 1259385; calls by dose curve; note: nearly all actives have a fitted effect of over 20% in size). The gist of the method:
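TSHR-HEK293 cells were plated and held 18 h at 37C/5% CO2, then given compound plus Ro20-1724 and stimulated with TSH at 1.5 ng/mL final. After 30 min at room temperature, cAMP was detected with cAMP-d2/anti-cAMP-cryptate (1 h) by fluorescence.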

Assay [18] deals with Androgen receptor (Homo sapiens) (UniProt P10275). Briefly: qHTS assay to identify small molecule agonists of the androgen receptor (AR) signaling pathway in the presence of an antagonist (AID 1259381; calls by dose curve; note: nearly all actives have a fitted effect of over 15% in size). The gist of the method:
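Using human MDA-kb2 cells with an MMTV promoter–luciferase construct (AR and GR response elements), agonist activity is scored under 3.0uM nilutamide (final) co-treatment; 16hr incubation, 37C, luminescence readout via ONE-Glo.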

A short description of assay [19]: qHTS assay to identify small molecule agonists of the estrogen receptor beta (ER-beta) signaling pathway - cell viability counter screen (AID 1259380). Note: nearly all actives have a fitted effect of over 30% in size. Note: potency is the fitted concentration of half-maximal effect. In outline: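 Cells used were ER-beta-UAS-bla HEK293T in medium with 2% charcoal-stripped FBS. They were treated for 16 hr at 37C. Viability came from CellTiter-Glo luminescence.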

Results filed as inconclusive are left out. Active and inactive are the calls of the source. Unless noted, calls come from the whole dose curve; as a rule, active = well fitted curve in the direction sought with a large enough effect in the repeat runs; inconclusive = weak or mixed curves; inactive = no such curve, though single readings can be large; an effect the other way counts as inactive or inconclusive.

Chain of Estrogen receptor (Homo sapiens) (P03372 whole entry, looked up): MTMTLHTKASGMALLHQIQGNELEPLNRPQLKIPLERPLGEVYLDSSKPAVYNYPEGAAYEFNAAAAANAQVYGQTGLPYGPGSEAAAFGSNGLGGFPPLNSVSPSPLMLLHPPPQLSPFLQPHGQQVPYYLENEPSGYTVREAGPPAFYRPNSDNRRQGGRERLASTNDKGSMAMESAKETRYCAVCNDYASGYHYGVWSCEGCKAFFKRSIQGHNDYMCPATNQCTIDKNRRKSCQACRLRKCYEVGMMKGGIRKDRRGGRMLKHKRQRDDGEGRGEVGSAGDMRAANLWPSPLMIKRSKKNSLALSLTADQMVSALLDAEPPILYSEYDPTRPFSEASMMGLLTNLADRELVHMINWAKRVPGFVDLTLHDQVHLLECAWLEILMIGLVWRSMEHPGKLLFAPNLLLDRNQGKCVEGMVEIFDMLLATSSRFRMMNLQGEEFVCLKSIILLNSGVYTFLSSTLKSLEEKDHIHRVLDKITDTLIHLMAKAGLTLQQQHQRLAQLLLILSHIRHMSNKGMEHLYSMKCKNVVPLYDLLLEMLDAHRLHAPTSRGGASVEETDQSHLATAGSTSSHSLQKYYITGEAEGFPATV
Chain of Estrogen receptor beta (Homo sapiens) (Q92731 whole entry, looked up, the tested form may be a part): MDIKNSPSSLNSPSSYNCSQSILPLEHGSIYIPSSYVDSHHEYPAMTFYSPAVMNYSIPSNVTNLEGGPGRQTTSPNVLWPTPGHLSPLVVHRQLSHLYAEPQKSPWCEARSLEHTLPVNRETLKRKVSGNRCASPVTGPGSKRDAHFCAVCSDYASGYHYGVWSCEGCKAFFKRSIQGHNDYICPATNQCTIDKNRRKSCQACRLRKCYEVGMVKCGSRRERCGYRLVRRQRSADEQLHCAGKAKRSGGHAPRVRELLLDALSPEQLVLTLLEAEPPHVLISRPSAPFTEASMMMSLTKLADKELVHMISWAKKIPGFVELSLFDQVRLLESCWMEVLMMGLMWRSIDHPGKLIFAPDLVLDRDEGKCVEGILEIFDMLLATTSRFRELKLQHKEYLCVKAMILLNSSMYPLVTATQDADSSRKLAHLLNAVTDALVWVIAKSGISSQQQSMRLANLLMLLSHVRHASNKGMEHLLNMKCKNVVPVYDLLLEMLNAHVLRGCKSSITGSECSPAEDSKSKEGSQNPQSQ
Chain of Thyrotropin-releasing hormone receptor (Homo sapiens) (P34981 whole entry, looked up): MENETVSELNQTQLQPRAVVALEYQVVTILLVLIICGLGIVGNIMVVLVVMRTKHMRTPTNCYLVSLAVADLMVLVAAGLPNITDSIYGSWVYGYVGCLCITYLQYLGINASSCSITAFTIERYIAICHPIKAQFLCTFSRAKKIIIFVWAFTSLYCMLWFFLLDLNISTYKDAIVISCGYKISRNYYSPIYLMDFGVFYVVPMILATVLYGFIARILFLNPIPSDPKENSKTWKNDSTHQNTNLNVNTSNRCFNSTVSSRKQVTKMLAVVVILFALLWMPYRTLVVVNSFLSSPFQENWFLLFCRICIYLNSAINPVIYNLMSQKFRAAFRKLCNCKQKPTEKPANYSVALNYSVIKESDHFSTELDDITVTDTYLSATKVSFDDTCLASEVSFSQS
Chain of Thyrotropin receptor (Homo sapiens) (P16473 whole entry, looked up): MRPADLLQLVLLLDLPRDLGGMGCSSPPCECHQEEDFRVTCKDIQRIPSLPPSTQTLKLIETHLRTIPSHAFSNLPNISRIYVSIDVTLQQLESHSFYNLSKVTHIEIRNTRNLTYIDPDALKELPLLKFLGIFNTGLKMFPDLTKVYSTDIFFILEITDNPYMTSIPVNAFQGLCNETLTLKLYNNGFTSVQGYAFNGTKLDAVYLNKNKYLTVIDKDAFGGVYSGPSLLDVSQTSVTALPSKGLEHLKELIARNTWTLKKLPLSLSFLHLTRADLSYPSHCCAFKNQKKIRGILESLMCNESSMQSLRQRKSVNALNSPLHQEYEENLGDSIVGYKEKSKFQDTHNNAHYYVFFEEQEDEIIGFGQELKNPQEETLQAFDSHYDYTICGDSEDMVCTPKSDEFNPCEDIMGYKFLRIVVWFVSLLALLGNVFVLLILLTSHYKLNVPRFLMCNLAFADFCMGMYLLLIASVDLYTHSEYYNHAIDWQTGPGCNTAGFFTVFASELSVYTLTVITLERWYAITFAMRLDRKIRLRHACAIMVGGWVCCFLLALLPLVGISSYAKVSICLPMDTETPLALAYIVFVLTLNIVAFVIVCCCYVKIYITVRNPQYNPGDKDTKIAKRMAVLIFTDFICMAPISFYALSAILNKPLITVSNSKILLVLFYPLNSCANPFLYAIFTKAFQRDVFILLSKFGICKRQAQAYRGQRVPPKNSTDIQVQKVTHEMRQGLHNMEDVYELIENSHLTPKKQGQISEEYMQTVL
Chain of Progesterone receptor (Homo sapiens) (P06401 whole entry, looked up): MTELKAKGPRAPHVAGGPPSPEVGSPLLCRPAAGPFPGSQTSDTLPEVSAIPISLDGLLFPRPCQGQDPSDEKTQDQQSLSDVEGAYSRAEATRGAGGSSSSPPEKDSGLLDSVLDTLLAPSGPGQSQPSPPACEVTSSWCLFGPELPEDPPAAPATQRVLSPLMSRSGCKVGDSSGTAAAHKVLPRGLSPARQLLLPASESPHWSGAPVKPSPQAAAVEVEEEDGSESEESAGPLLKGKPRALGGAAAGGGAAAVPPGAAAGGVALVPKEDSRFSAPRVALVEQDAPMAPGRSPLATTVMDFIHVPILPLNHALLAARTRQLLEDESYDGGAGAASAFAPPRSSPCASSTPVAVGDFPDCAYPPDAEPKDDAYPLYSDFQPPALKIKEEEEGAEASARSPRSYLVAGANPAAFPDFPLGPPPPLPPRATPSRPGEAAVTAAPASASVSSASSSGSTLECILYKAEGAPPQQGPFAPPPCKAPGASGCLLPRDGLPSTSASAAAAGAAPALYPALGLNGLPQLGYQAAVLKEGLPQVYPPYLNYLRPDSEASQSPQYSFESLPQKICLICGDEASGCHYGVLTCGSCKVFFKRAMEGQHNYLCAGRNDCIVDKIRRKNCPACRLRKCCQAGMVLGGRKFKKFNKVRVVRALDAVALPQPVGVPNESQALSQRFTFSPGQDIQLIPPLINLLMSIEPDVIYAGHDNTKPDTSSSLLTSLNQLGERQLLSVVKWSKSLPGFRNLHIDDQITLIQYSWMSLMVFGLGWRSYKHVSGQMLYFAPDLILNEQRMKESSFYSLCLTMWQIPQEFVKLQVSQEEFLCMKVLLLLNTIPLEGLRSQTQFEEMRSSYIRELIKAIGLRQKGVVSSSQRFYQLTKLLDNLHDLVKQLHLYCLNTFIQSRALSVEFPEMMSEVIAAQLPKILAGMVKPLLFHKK
Chain of Androgen receptor (Homo sapiens) (P10275 whole entry, looked up): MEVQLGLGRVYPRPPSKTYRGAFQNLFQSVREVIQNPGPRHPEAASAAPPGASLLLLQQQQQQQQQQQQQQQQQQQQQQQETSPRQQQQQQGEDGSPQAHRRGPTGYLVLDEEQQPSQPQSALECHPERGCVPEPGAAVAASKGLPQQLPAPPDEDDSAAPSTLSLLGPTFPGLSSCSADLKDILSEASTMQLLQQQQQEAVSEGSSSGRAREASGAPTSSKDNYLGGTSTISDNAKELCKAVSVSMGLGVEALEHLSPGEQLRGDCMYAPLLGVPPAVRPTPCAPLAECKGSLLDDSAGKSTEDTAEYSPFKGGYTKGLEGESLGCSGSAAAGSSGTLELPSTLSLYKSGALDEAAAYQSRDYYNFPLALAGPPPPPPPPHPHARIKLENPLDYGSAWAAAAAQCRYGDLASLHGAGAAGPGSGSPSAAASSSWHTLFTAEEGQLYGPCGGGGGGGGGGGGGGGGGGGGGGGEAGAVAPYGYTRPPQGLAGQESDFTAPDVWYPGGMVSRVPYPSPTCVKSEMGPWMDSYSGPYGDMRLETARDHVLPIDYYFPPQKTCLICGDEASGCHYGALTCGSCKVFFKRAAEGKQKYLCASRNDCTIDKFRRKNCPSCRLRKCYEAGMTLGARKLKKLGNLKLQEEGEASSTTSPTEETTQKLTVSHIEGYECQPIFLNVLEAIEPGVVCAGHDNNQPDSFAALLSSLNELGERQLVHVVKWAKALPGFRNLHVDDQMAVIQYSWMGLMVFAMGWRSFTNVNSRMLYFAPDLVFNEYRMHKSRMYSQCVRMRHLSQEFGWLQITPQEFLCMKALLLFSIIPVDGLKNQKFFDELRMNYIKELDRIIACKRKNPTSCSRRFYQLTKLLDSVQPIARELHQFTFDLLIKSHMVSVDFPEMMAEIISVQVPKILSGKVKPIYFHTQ

On to `Cc1nc2ccccn2c(=O)c1CCN1CCC(C(=O)c2ccc(F)cc2)CC1`, for which the Potency entry in [1], in assay [2], in assay [3], in [4], in assay [5] and in [6] was “inactive” each time. Moreover, the Potency entry in assay [7], in assay [8], in assay [9] and in [14] was “inactive” throughout. The compound was called inactive in assay [10], in [11], in [12] and in [13].
For `C(=C\c1ccccc1)/CN1CCN(C(c2ccccc2)c2ccccc2)CC1`, the Potency result in assay [1], in [3], in assay [16] and in assay [14] was “inactive” throughout. Besides, the call in [15], in assay [10], in assay [11], in assay [12] and in [13] was inactive.
As to `CCOC(=N)CC(=O)OCC`, the Potency result in [2], in assay [3], in [5], in assay [17], in assay [16] and in [14] was “inactive” in each case. The outcome in assay [15], in assay [10], in assay [11], in [12] and in [13] was inactive. Also, the Potency in assay [8] is 17.2 µM (active).
On to `COc1cc2c(N3CCN(C(=O)Nc4ccc(OC(C)C)cc4)CC3)ncnc2cc1OCCCN1CCCCC1`, for which the Potency entry in [18], in assay [4], in assay [5], in assay [17], in assay [6] and in [7] was “inactive” in each case. Further, the Potency result in assay [8] and in assay [9] was “inactive” throughout. In addition, the compound was classed as inactive in [15], in assay [10], in assay [11], in assay [12] and in assay [13].
Turning to `C/C=C/C=C/CCCCCCCO`, the Potency entry in assay [3], in assay [4], in assay [5], in assay [17], in assay [6] and in assay [14] was “inactive” throughout. Moreover, the compound was called inactive in [15], in assay [10], in assay [11], in assay [12] and in [13].
As to `COCCOC(=O)C1=C(C)NC(C)=C(C(=O)OC/C=C/c2ccccc2)C1c1cccc([N+](=O)[O-])c1` (stereo not given), the Potency entry in [3], in assay [19], in [4], in assay [5], in assay [17] and in [16] was “inactive” in each case. Also, the Potency entry in assay [6] and in [14] was “inactive” in each case. Besides, the compound was called inactive in assay [15], in [10], in assay [11], in assay [12] and in assay [13]. In addition, the Potency in [7] is 4.22 µM (active).
`O=C(CCCN1CCN(c2ccc(F)cc2)CC1)NC1c2ccccc2CSc2ccccc21` (stereo not given): the Potency result in [1], in [3], in assay [5], in assay [16], in assay [6] and in [9] was “inactive” throughout. Besides, the Potency entry in [14] was “inactive”. The outcome in [15], in assay [10], in assay [11], in [12] and in assay [13] was inactive.
For `O=C(CCCCCCC(=O)Nc1ccccc1)NO`, the Potency entry in assay [3], in assay [5], in [17], in assay [16], in assay [6] and in assay [8] was “inactive” each time. The Potency result in assay [9] and in assay [14] was “inactive” each time. The Potency in assay [19] was 2.66 µM (active); in [4] it was 1.19 µM (active). For the same compound, the outcome in assay [15], in [10], in assay [11], in assay [12] and in assay [13] was inactive.
Consider `O=C(CS)OCCOC(=O)CS`, for which the Potency result in assay [1], in [3], in assay [4], in assay [17], in assay [16] and in assay [6] was “inactive” in each case. The Potency result in [7] and in assay [9] was “inactive” each time. The Potency in [19] was 30.6 µM (active). Further, the compound was classed as inactive in assay [15], in assay [10], in assay [11], in assay [12] and in assay [13].
With `C=CCOC(=O)/C=C\C(=O)OCC=C`, the Potency entry in assay [3], in [19], in assay [18], in assay [4], in assay [5] and in assay [17] was “inactive” throughout. Further, the Potency result in assay [6], in assay [7], in assay [8], in [9] and in assay [14] was “inactive” in each case. The call in [15], in [10], in assay [11], in [12] and in assay [13] was inactive.

These data come from PubChem BioAssay (Tox21).
